We go through 14 compounds from PubChem BioAssay.

Calls of active or inactive are those of the source.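 How the source made its calls, unless noted: active means compound that reduces growth-factor-driven endothelial tube area in a mixed cell culture, no cutoff stated; inactive means the rest.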

The nature of assay [1]: Wnt pathway potentiators raising nuclear beta-catenin – imaging, WNT3A-conditioned medium, mouse C2C12, NPC library, primary screen (AID 1117326; in the data active means nuclear beta-catenin stimulation mostly above about 4.2%, no sharp cut-off; inactive means mostly below about 10%; further: reference of the scale not given here). The note with it: stronger effect = higher value.
The nature of assay [2]: stimulators of insulin release from INS-1E, primary screen, cell-based, 5 mM glucose, NPC library (AID 1117329;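 active means compound raises insulin release from rat beta cells at 5 mM glucose, no numeric limit stated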; further: reference of the scale not given here). The note with it: rat INS-1E insulin secretion, at 10 µM, stronger effect = higher value.
The nature of assay [3]: growth inhibition of GSK3B-pretreated HCT116 cells – cell-based, CellTiter-Glo, 0.2 to 20 µM (AID 1117336;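 active means compounds lowering colon cancer cell viability after pretreatment blocking the GSK3B kinase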). To be noted: HCT116 viability after GSK3B inhibitor, at 20 µM, stronger effect = higher value. A general note: Cellular ATP, detected with luciferase, serves as a proxy for viable cell number.
Assay [4] in a line: inhibition of endothelial tube formation, primary screen, imaging, VEGF stimulated, CD31 staining, tube area, NPC library (AID 1117340). The note with it: VEGF-stimulated ADSC/ECFC co-culture, at 10 µM, stronger effect = higher value.
Assay [5] is described as follows: GLP1 release stimulators, primary, NCI-H716, NPC library (AID 1117341;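 active means compound raises GLP1 secretion from the human gut endocrine cells, with no numeric limit stated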; further: reference of the scale not given here). To be noted: NCI-H716 cells, at 10 µM, stronger effect = higher value.
Assay [6] in a line: HCT116 colon cancer cell growth inhibition, primary screen, CellTiter-Glo luminescence, NPC library (AID 1117342;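 active means compounds that lower survival of HCT116 colon cancer cells in the luminescence readout, no numeric limit stated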). To be noted: at 20 µM (top of the series).
Assay [7] in a line: reduced SW480 viability measured with CellTiter-Glo, NPC library, primary (AID 1117343;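 active means compounds that lower viability of the colon cancer cells in the luminescence readout, with no numeric limit stated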). To be noted: CellTiter-Glo luminescence; at 20 µM (top of the series).
Assay [8] in a line: NPC library primary testing for decreased DLD-1 cell viability via CellTiter-Glo (AID 1117346;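 active means compounds that lower survival of DLD-1 colon cancer cells in the luminescence readout, no cutoff given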). The note with it: DLD-1 viability, CellTiter-Glo luminescence; at 20 µM (top of the series).

Take `CCN(CC)C(=O)[C@]1(c2ccccc2)C[C@H]1CN`: the nuclear beta-catenin stimulation in assay [1] (at 10 µM) was -2.4% (inactive); in assay [1] (stimulation, at 2 µM), -0.9%. Further, the insulin secretion stimulation in assay [2] is 10.5% (inactive). For the same compound, the viability decrease in assay [3] was -13.1% (inactive). For the same compound, in assay [4], the tube area decrease is -15.6% (inactive). For the same compound, the GLP1 secretion stimulation in assay [5] was 3.7% (inactive). For the same compound, the inhibition of viability in assay [6] was -3.6% (inactive). Further, the viability decrease (inhibition) in assay [7] is 7% (inactive); in assay [8], 3.4% (inactive).
Turning to `O=C(O)c1ccccc1-c1ccc(C(F)(F)F)cc1`, the nuclear beta-catenin stimulation in assay [1] (at 10 µM) was 2.2% (inactive); in assay [1] (stimulation, at 2 µM), 0.7%. Further, the insulin secretion stimulation in assay [2] was -0.1% (inactive). The viability decrease in assay [3] was -52.5% (inactive). For the same compound, in assay [4], the tube area decrease is 21.5% (inactive). Further, the GLP1 secretion stimulation in assay [5] was 5.5% (inactive). The inhibition of viability in assay [6] is -0.77% (inactive). Further, the results for the viability decrease (inhibition) in assay [7] and in assay [8] were 31.1% (inactive) and -11.8% (inactive), respectively.
Regarding `CC(O)CCCCn1c(=O)c2c(ncn2C)n(C)c1=O` (stereo unspecified), the nuclear beta-catenin stimulation in assay [1] (at 10 µM) was -0.6% (inactive); in assay [1] (stimulation, at 2 µM), 3.3%. Moreover, in assay [2], the insulin secretion stimulation is 3.75% (inactive). Also, the viability decrease in assay [3] was 15.3% (inactive). Besides, in assay [4], the tube area decrease is -9.4% (inactive). Besides, the GLP1 secretion stimulation in assay [5] was -3.4% (inactive). Besides, the inhibition of viability in assay [6] is 0.8% (inactive). In addition, the values for the viability decrease (inhibition) in assay [7] and in assay [8] were 3.8% (inactive) and 6.4% (inactive), respectively.
Take `CCn1ccc(NS(=O)(=O)c2ccc(N)cc2)nc1=O`: the nuclear beta-catenin stimulation in assay [1] (at 10 µM) was 1.9% (inactive); in assay [1] (stimulation, at 2 µM) it was 1.4%. Besides, in assay [2], the insulin secretion stimulation was 3.4% (inactive). The viability decrease in assay [3] is -22.1% (inactive). In addition, the tube area decrease in assay [4] is 11.6% (inactive). Also, in assay [5], the GLP1 secretion stimulation was 2.7% (inactive). Besides, in assay [6], the inhibition of viability was -54.2% (inactive). Besides, the viability decrease (inhibition) in assay [7] was -2.8% (inactive); in assay [8], -26.4% (inactive).
As to `COc1ccc2nc(NC(=O)Nc3ccccc3)sc2c1`, the nuclear beta-catenin stimulation in assay [1] (at 10 µM) was 0.5% (inactive); in assay [1] (stimulation, at 2 µM) it was 0%. Further, the insulin secretion stimulation in assay [2] is 1.3% (inactive). Further, the viability decrease in assay [3] is 11.7% (inactive). Also, the tube area decrease in assay [4] is 2.4% (inactive). Besides, the GLP1 secretion stimulation in assay [5] was -1.4% (inactive). For the same compound, the inhibition of viability in assay [6] is 43% (inactive). In addition, the viability decrease (inhibition) is -1.6% (inactive) in assay [7] and 24% (inactive) in assay [8].
`CCOc1ncc(F)c(=O)[nH]1`: the nuclear beta-catenin stimulation in assay [1] (at 10 µM) was -1% (inactive); in assay [1] (stimulation, at 2 µM), -1.1%. Besides, in assay [2], the insulin secretion stimulation was 2.9% (inactive). In addition, the viability decrease in assay [3] was 0.7% (inactive). Besides, the tube area decrease in assay [4] is 0.1% (inactive). In addition, in assay [5], the GLP1 secretion stimulation was 2.1% (inactive). Further, in assay [6], the inhibition of viability is 2.4% (inactive). For the same compound, the viability decrease (inhibition) is 3% (inactive) in assay [7] and -4.2% (inactive) in assay [8].
Turning to `CCCC(=O)O[C@]1(C(=O)CCl)[C@@H](C)C[C@H]2[C@@H]3CCC4=CC(=O)C=C[C@]4(C)[C@@]3(F)C(=O)C[C@@]21C`, the nuclear beta-catenin stimulation was 3.8% (inactive) in assay [1] (at 10 µM) and -0.1% in assay [1] (stimulation, at 2 µM). In addition, the insulin secretion stimulation in assay [2] was 3% (inactive). In addition, in assay [3], the viability decrease is 0.4% (inactive). Besides, the tube area decrease in assay [4] is 36.7% (inactive). Further, in assay [5], the GLP1 secretion stimulation was -0.4% (inactive). For the same compound, in assay [6], the inhibition of viability was 70.5% (active). Also, the viability decrease (inhibition) in assay [7] was 99.8% (active); in assay [8] it was 47% (inactive).
On to `CCOC(CN1CCN(CC(C)C(=O)c2ccccc2)CC1)c1ccccc1` (stereo unspecified), for which the nuclear beta-catenin stimulation in assay [1] (at 10 µM) is 2.2% (inactive); in assay [1] (stimulation, at 2 µM), -0.1%. Besides, in assay [2], the insulin secretion stimulation was 5% (inactive). The viability decrease in assay [3] was -4.9% (inactive). In addition, the tube area decrease in assay [4] is 14% (inactive). Moreover, the GLP1 secretion stimulation in assay [5] was -1.8% (inactive). In addition, the inhibition of viability in assay [6] is 21.2% (inactive). Further, the viability decrease (inhibition) in assay [7] is 0.6% (inactive); in assay [8], -4.9% (inactive).
Turning to `O=C1CCCc2c(O)cccc21`, the nuclear beta-catenin stimulation in assay [1] (at 10 µM) was 1.1% (inactive); in assay [1] (stimulation, at 2 µM) it was 2.2%. In addition, the insulin secretion stimulation in assay [2] was 0.3% (inactive). Also, the viability decrease in assay [3] is 1% (inactive). For the same compound, the tube area decrease in assay [4] is 19.3% (inactive). In assay [5], the GLP1 secretion stimulation is 2.2% (inactive). In addition, the inhibition of viability in assay [6] is 11.4% (inactive). Besides, the results for the viability decrease (inhibition) in assay [7] and in assay [8] were 12.5% (inactive) and -7.2% (inactive), respectively.
In the case of `CCCCCOc1ccc(C2SC(=O)NC2=O)cc1OCC` (stereo unspecified), the nuclear beta-catenin stimulation is -0.1% (inactive) in assay [1] (at 10 µM) and 11.7% in assay [1] (stimulation, at 2 µM). Moreover, the insulin secretion stimulation in assay [2] is 0.7% (inactive). The viability decrease in assay [3] was 46.8% (inactive). Moreover, the tube area decrease in assay [4] was 5.8% (inactive). Further, in assay [5], the GLP1 secretion stimulation is 3.7% (inactive). The inhibition of viability in assay [6] was 32.6% (inactive). Besides, the viability decrease (inhibition) in assay [7] was 6.6% (inactive); in assay [8] it was 11.8% (inactive).
With `CCCCCC1Nc2cc(C(F)(F)F)c(S(N)(=O)=O)cc2S(=O)(=O)N1` (stereo unspecified), the nuclear beta-catenin stimulation in assay [1] (at 10 µM) is 0.5% (inactive); in assay [1] (stimulation, at 2 µM), -0.2%. In addition, in assay [2], the insulin secretion stimulation was 2% (inactive). The viability decrease in assay [3] is 13.4% (inactive). Also, the tube area decrease in assay [4] was 9.2% (inactive). Also, the GLP1 secretion stimulation in assay [5] was -0.1% (inactive). In assay [6], the inhibition of viability was 43% (inactive). The viability decrease (inhibition) in assay [7] is 0.7% (inactive); in assay [8], 31.7% (inactive).
In the case of `Cc1c(C)c2c(c(C)c1OC(=O)CCC(=O)OCCO)CC[C@@](C)(CCC[C@H](C)CCC[C@H](C)CCCC(C)C)O2`, the nuclear beta-catenin stimulation in assay [1] (at 10 µM) is 0% (inactive); in assay [1] (stimulation, at 2 µM) it was -0.6%. Moreover, in assay [2], the insulin secretion stimulation is 0.25% (inactive). In addition, the viability decrease in assay [3] is 116% (active). Moreover, the tube area decrease in assay [4] was 17.4% (inactive). For the same compound, the GLP1 secretion stimulation in assay [5] was 23% (active). In assay [6], the inhibition of viability is 122% (active). Also, the viability decrease (inhibition) in assay [7] is 157% (active); in assay [8], 101% (active).
Turning to `CCCCCCCCCCCCCCCCCCNC(=O)OC1CCN(C(=O)OC[C@H](COC(=O)N(Cc2cccc[n+]2CC)C(=O)c2ccccc2OC)OC)CC1`, the nuclear beta-catenin stimulation is 10.2% (inactive) in assay [1] (at 10 µM) and 0.5% in assay [1] (stimulation, at 2 µM). The insulin secretion stimulation in assay [2] was 117% (active). Further, the viability decrease in assay [3] is 110% (active). Further, in assay [4], the tube area decrease was 111% (active). The GLP1 secretion stimulation in assay [5] was 213% (active). For the same compound, in assay [6], the inhibition of viability was 112% (active). Moreover, the viability decrease (inhibition) was 131% (active) in assay [7] and 101% (active) in assay [8].
As to `COCCc1ccc(OCC2CO2)cc1` (stereo unspecified), the nuclear beta-catenin stimulation in assay [1] (at 10 µM) is 0.9% (inactive); in assay [1] (stimulation, at 2 µM), 0.3%. In addition, the insulin secretion stimulation in assay [2] was 0.8% (inactive). Moreover, in assay [3], the viability decrease was -8% (inactive). Further, the tube area decrease in assay [4] was -12.7% (inactive). For the same compound, the GLP1 secretion stimulation in assay [5] was 0.8% (inactive). Further, the inhibition of viability in assay [6] was -0.6% (inactive). Also, the results for the viability decrease (inhibition) in assay [7] and in assay [8] were 14.3% (inactive) and 3.3% (inactive), respectively.
